HCMV inh – inhibitors of human cytomegalovirus; actives 4.5% (n = 410,000); AID 1259415; activity change, negative = inhibition, % at 57.5 µM; HFF cells, HCMV-luciferase reporter, 72 h; hits give low values; in the data active = activity change below about -60%; inconclusive = no clear call, values can overlap the other calls; inactive = above about -39%
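Two-dose cell screen: HFF monolayers treated with compounds and infected with luciferase-expressing HCMV at 1 PFU/cell, 72 h at 37C, then lysed for luciferase measurement.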
VACV Venus inh – vaccinia inhibition (Venus reporter); Vaccinia virus Venus reporter expression, fluorescence; Potency, µM (doses to about 36.5 µM), most hits filed as inhibitors; actives 0.46% (n = 330,000); calls by dose curve; tested in A549 cells; also: nearly all actives have a fitted effect of over 30% in size
Vaccinia mCherry – inhibitors of vaccinia virus infection (mCherry reporter signal); Vaccinia virus mCherry reporter infection, fluorescence; Potency, µM (titrated, usually from 36.5 µM), usual class: inhibitors; actives 0.63% (n = 310,000); AID 720579; calls by dose curve; tested in A549 cells; also: nearly all actives have a fitted effect of over 35% in size
FMDV antiviral – foot and mouth disease virus antiviral activity; Potency, µM (series often up to 57.9 µM), hits mostly inhibitors; FMDV antiviral cell-based qHTS; actives 1.2% (n = 410,000); calls by dose curve; tested in HEK293T cells; also: read-out not given here; nearly all actives have a fitted effect of over 45% in size
HCV inhibitor – blocks hepatitis C virus; Huh7.5.1 HCVcc-Cre infection, luciferase reporter, 44 h; Potency, µM (series often up to 41.8 µM), actives largely listed as inhibitors; actives 3.4% (n = 340,000); AID 651820; active = well fitted inhibition curve with a large enough effect; inconclusive = small, poorly fitted or top-dose-only effect, or another doubt; inactive = no such curve, though single readings can be large or run the other way
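After 44 h co-culture of compound, cells and HCVcc-Cre (~0.5 moi), substrate is added for 15 min at room temperature and luciferase measured over 15 sec. Cells were seeded at 1,000/well and pre-cultured 4 h.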
Of the large screens only hits and unclear results are named; the others gave an inactive call. A selection: hits, their analogues and other compounds. The true share with any hit is near 7.3%.

CC1(C)CC(=O)C=C(NC2=CC3OC(c4ccccc4)OCC3OC2=O)C1 (configuration not stated)	VACV Venus inh inconclusive, Vaccinia mCherry inconclusive, FMDV antiviral 8.9µM, HCV inhibitor inconclusive
Cn1c(/C=N/O)nc2ccccc21	none
CCOc1ccc(C2=NC(c3cccs3)=Nc3ccc(CC)cc3N2)cc1OCC	none (no result: HCV inhibitor)
COc1ccc(-c2c(C#Cc3ccsc3)c3cc(-c4ccc5[nH]ccc5c4)ccc3n2C)cc1	none
Oc1ccccc1CNCCCNCc1ccccc1O	HCV inhibitor 2.8µM (no result: VACV Venus inh, Vaccinia mCherry)
CC12CCC(=O)C=C1CCC1C2CCC2(C)C1CCC2(O)C(=O)CO (configuration not stated)	none
C=CCn1c(SCC(=O)N2CCc3ccccc3C2)nc2sc(C)cc2c1=O	VACV Venus inh inconclusive, FMDV antiviral 22µM (no result: Vaccinia mCherry)
COc1ccccc1-c1nnc(SC(C)C(=O)Nc2ccc(C(N)=O)cc2)o1 (configuration not stated)	none
COc1ccc2oc(C(=O)N3CCN(S(=O)(=O)c4c(C)c(C)cc(C)c4C)CC3)c(C)c2c1	HCV inhibitor inconclusive (no result: VACV Venus inh, Vaccinia mCherry)
CCc1c(C)[nH]c2ccc(OC)cc2c1=S	HCMV inh -71
O=C(NC(c1ccc(Cl)cc1)c1c(O)ccc2ccccc12)c1ccccc1 (configuration not stated)	HCMV inh -101, VACV Venus inh inconclusive, Vaccinia mCherry 10µM, FMDV antiviral inconclusive, HCV inhibitor inconclusive
O=S(=O)(Cc1ccccc1)N1CCN(c2nc(-c3cccs3)nc3ccccc23)CC1	none (no result: HCMV inh, FMDV antiviral, HCV inhibitor)
CC(=O)NC(c1ccc(Cl)cc1)c1c(O)ccc2ccc(O)cc12 (configuration not stated)	FMDV antiviral inconclusive
COc1ccc(-c2c(C#Cc3ccsc3)c3cc(-c4ccc(C(N)=O)cc4)ccc3n2C)cc1	HCMV inh inconclusive, HCV inhibitor 7.1µM
Cc1cccc(Cc2c(C)nc3nc(SCC(=O)NCc4ccc(F)cc4)nn3c2C)c1	none (no result: HCV inhibitor)
CCC(=O)Nc1nc(C)c(-c2csc(Nc3ccccn3)n2)s1	Vaccinia mCherry inconclusive, HCV inhibitor 11µM
COc1ccc(N=C(N)SCc2ccccn2)cc1	VACV Venus inh 11µM, Vaccinia mCherry 11µM, HCV inhibitor inconclusive
COc1ccccc1NC(=O)NCCCl	VACV Venus inh 10µM, Vaccinia mCherry 10µM
CS(=O)(=O)c1ccc(C(O)C(CO)NC(=O)C(Cl)Cl)cc1 (configuration not stated)	none (no result: HCMV inh, HCV inhibitor)
CC(C1CC2CCC1C2)N1CC(O)=C(c2nc3ccccc3[nH]2)C1=N (configuration not stated)	VACV Venus inh 5µM, Vaccinia mCherry 7.1µM, HCV inhibitor inconclusive
CC1(C2CC2)NC(=O)N(CC(=O)N2CCN(c3cccc(C(F)(F)F)c3)CC2)C1=O (configuration not stated)	HCMV inh inconclusive, FMDV antiviral 35µM
CC(=O)NC(Cc1ccc(I)cc1)C(=O)NCC(N)C(=O)c1ccccc1 (configuration not stated)	none (no result: HCMV inh, FMDV antiviral, HCV inhibitor)
CC(C)CC(=O)NC(c1ccccc1)c1c(O)ccc2ccccc12 (configuration not stated)	none
CCC(=O)c1cc(F)c(N2CCN(S(=O)(=O)c3ccc(C)cc3)CC2)cc1C	FMDV antiviral inconclusive, HCV inhibitor 13µM
CCN(CCO)c1ccc(N=Nc2cc(C)[nH]n2)cc1	HCMV inh -80, FMDV antiviral 13µM
COc1ccc(-c2c(C#Cc3ccsc3)c3cc(-c4ccc5c(c4)OCO5)ccc3n2C)cc1	HCMV inh -71
CCN(CC(=O)Nc1c(F)cccc1F)C(=O)c1ccc(NC(=O)CC2SC(N3CCCC3)=NC2=O)cc1 (configuration not stated)	none
C=CCn1c(SCC(=O)N2CCN(C(=O)c3ccco3)CC2)nc2sc(CC)cc2c1=O	HCV inhibitor inconclusive
COc1ccc(-c2nc(N=Nc3ccc(O)cc3)n[nH]2)cc1	none
O=C(NC(c1ccccc1)c1c(O)ccc2ccccc12)c1ccccc1Cl (configuration not stated)	FMDV antiviral inconclusive, HCV inhibitor 14µM (no result: VACV Venus inh, Vaccinia mCherry)
COc1ccc(-c2nnc(SCC(=O)Nc3ccc(C)c(Cl)c3)nc2-c2ccc(OC)c(OC)c2)cc1OC	none (no result: HCV inhibitor)
CC(=Cc1ccccc1)C=C1SC(=S)N(CCCC(=O)Nc2ccc(C(=O)O)cc2)C1=O	none (no result: HCV inhibitor)
COc1ccc(-c2c(C#Cc3ccsc3)c3cc(-c4cccc5[nH]ccc45)ccc3n2C)cc1	Vaccinia mCherry inconclusive, HCV inhibitor inconclusive
COc1ccc(NC(=O)c2cc(C3CCCCN3C(=O)c3cc(C(C)(C)C)nn3C)on2)c(C)c1 (configuration not stated)	none (no result: HCV inhibitor)
COc1cc(OC)cc(-c2c(C#Cc3ccsc3)c3cc(-c4cccc5[nH]cc(C=O)c45)ccc3n2C)c1	HCV inhibitor 10µM
C=CCn1c(SCC(=O)c2cccs2)nc2sc(CC)cc2c1=O	HCMV inh inconclusive, FMDV antiviral 20µM, HCV inhibitor 3.2µM (no result: VACV Venus inh, Vaccinia mCherry)
COc1ccc(NC(=O)c2cc(C3CCCCN3S(=O)(=O)c3c(C)noc3C)on2)c(C)c1 (configuration not stated)	none (no result: HCV inhibitor)
CCOC(=O)c1ccc(NC(=O)Nc2ccon2)cc1	HCMV inh active (no result: VACV Venus inh, Vaccinia mCherry)
CCCC(C)C1(CC)C(=O)NC(=Nc2ccc(OC)cc2)NC1=O (configuration not stated)	HCMV inh -60, HCV inhibitor inconclusive

Assay outcomes deposited in PubChem by National Center for Advancing Translational Sciences (NCATS).
